Experimental findings from article PMC9911399, “Two distinct binding modes provide the RNA-binding protein RbFox with extraordinary sequence specificity” are described below.

Substitutions are numbered along the chain they refer to; changes in the protein carry UniProt numbers. Over roughly 16,000 sequences, “ka relative to ugcaugu” has its median near 0.096; the highest 2% begin near 0.35. The list comes from a sample in which the highest values are over-represented; it also holds similar and randomly drawn sequences.

Sequences and labels used below:
B1: AUUCAGA (DNA:RNA)
RNA: GGGAGACCGGAAUUCAGAUUGUCCAUUCAGAUUAAAUCCCGUCGUAGCCACCA
DNA 1: CAATCTGAATTCCGGTCTCCC
DNA 2: TGGTGGCTACGACGGGATT
B2: AGUCACU (DNA:RNA)
RNA: B1 RNA with U26G, G30C, A31U
DNA 1: CAATCTGAATTCCGGTCTCCC
DNA 2: TGGTGGCTACGACGGGATT
B3: UACUUUU (DNA:RNA)
RNA: GGGAGACCGGAAUUCAGAUUGUCCUACUUUUUUAAAUCCCGUCGUAGCCACCA
DNA 1: CAATCTGAATTCCGGTCTCCC
DNA 2: TGGTGGCTACGACGGGATT
B4: UCCUCCU (DNA:RNA)
RNA: B3 RNA with A26C, U29C, U30C
DNA 1: CAATCTGAATTCCGGTCTCCC
DNA 2: TGGTGGCTACGACGGGATT
B5: UCUGGCC (DNA:RNA)
RNA: B1 RNA with A25U, U26C, C28G, A29G, G30C, A31C
DNA 1: CAATCTGAATTCCGGTCTCCC
DNA 2: TGGTGGCTACGACGGGATT
B6: UGGAAUC (DNA:RNA)
RNA: B3 RNA with A26G, C27G, U28A, U29A, U31C
DNA 1: CAATCTGAATTCCGGTCTCCC
DNA 2: TGGTGGCTACGACGGGATT
B7: UGGAAUG (DNA:RNA)
RNA: B3 RNA with A26G, C27G, U28A, U29A, U31G
DNA 1: CAATCTGAATTCCGGTCTCCC
DNA 2: TGGTGGCTACGACGGGATT
B8: UGGGAUC (DNA:RNA)
RNA: B3 RNA with A26G, C27G, U28G, U29A, U31C
DNA 1: CAATCTGAATTCCGGTCTCCC
DNA 2: TGGTGGCTACGACGGGATT
B9: UGGAUUC (DNA:RNA)
RNA: B3 RNA with A26G, C27G, U28A, U31C
DNA 1: CAATCTGAATTCCGGTCTCCC
DNA 2: TGGTGGCTACGACGGGATT
B10: UGGACUC (DNA:RNA)
RNA: B3 RNA with A26G, C27G, U28A, U29C, U31C
DNA 1: CAATCTGAATTCCGGTCTCCC
DNA 2: TGGTGGCTACGACGGGATT
B11: UGGAGAU (DNA:RNA)
RNA: B3 RNA with A26G, C27G, U28A, U29G, U30A
DNA 1: CAATCTGAATTCCGGTCTCCC
DNA 2: TGGTGGCTACGACGGGATT
B12: UCCUGGA (DNA:RNA)
RNA: B3 RNA with A26C, U29G, U30G, U31A
DNA 1: CAATCTGAATTCCGGTCTCCC
DNA 2: TGGTGGCTACGACGGGATT
B13: CUGGAUC (DNA:RNA)
RNA: B1 RNA with A25C, U27G, C28G, G30U, A31C
DNA 1: CAATCTGAATTCCGGTCTCCC
DNA 2: TGGTGGCTACGACGGGATT
B14: UGGAUCU (DNA:RNA)
RNA: B3 RNA with A26G, C27G, U28A, U30C
DNA 1: CAATCTGAATTCCGGTCTCCC
DNA 2: TGGTGGCTACGACGGGATT
B15: UGGAUUG (DNA:RNA)
RNA: B3 RNA with A26G, C27G, U28A, U31G
DNA 1: CAATCTGAATTCCGGTCTCCC
DNA 2: TGGTGGCTACGACGGGATT
B16: UGGAGUC (DNA:RNA)
RNA: B3 RNA with A26G, C27G, U28A, U29G, U31C
DNA 1: CAATCTGAATTCCGGTCTCCC
DNA 2: TGGTGGCTACGACGGGATT
B17: UGGAGAA (DNA:RNA)
RNA: B1 RNA with A25U, U26G, U27G, C28A, A29G, G30A
DNA 1: CAATCTGAATTCCGGTCTCCC
DNA 2: TGGTGGCTACGACGGGATT
B18: CCAGUUC (DNA:RNA)
RNA: B3 RNA with U25C, A26C, C27A, U28G, U31C
DNA 1: CAATCTGAATTCCGGTCTCCC
DNA 2: TGGTGGCTACGACGGGATT
B19: UCAGAGG (DNA:RNA)
RNA: B1 RNA with A25U, U26C, U27A, C28G, A31G
DNA 1: CAATCTGAATTCCGGTCTCCC
DNA 2: TGGTGGCTACGACGGGATT
B20: CCAUUUC (DNA:RNA)
RNA: B3 RNA with U25C, A26C, C27A, U31C
DNA 1: CAATCTGAATTCCGGTCTCCC
DNA 2: TGGTGGCTACGACGGGATT
B21: UGAUAGC (DNA:RNA)
RNA: B1 RNA with A25U, U26G, U27A, C28U, A31C
DNA 1: CAATCTGAATTCCGGTCTCCC
DNA 2: TGGTGGCTACGACGGGATT
B22: UAUAGUG (DNA:RNA)
RNA: B3 RNA with C27U, U28A, U29G, U31G
DNA 1: CAATCTGAATTCCGGTCTCCC
DNA 2: TGGTGGCTACGACGGGATT
B23: AGUGAUA (DNA:RNA)
RNA: B1 RNA with U26G, C28G, G30U
DNA 1: CAATCTGAATTCCGGTCTCCC
DNA 2: TGGTGGCTACGACGGGATT
B24: UAGGGUG (DNA:RNA)
RNA: B3 RNA with C27G, U28G, U29G, U31G
DNA 1: CAATCTGAATTCCGGTCTCCC
DNA 2: TGGTGGCTACGACGGGATT
B25: UCCACGA (DNA:RNA)
RNA: B1 RNA with A25U, U26C, U27C, C28A, A29C
DNA 1: CAATCTGAATTCCGGTCTCCC
DNA 2: TGGTGGCTACGACGGGATT
B26: CGAGCCU (DNA:RNA)
RNA: B3 RNA with U25C, A26G, C27A, U28G, U29C, U30C
DNA 1: CAATCTGAATTCCGGTCTCCC
DNA 2: TGGTGGCTACGACGGGATT
B27: UGAUGGA (DNA:RNA)
RNA: B1 RNA with A25U, U26G, U27A, C28U, A29G
DNA 1: CAATCTGAATTCCGGTCTCCC
DNA 2: TGGTGGCTACGACGGGATT
B28: UGGAUGA (DNA:RNA)
RNA: B1 RNA with A25U, U26G, U27G, C28A, A29U
DNA 1: CAATCTGAATTCCGGTCTCCC
DNA 2: TGGTGGCTACGACGGGATT
B29: CGGAUGA (DNA:RNA)
RNA: B1 RNA with A25C, U26G, U27G, C28A, A29U
DNA 1: CAATCTGAATTCCGGTCTCCC
DNA 2: TGGTGGCTACGACGGGATT
B30: GGGUGGA (DNA:RNA)
RNA: B1 RNA with A25G, U26G, U27G, C28U, A29G
DNA 1: CAATCTGAATTCCGGTCTCCC
DNA 2: TGGTGGCTACGACGGGATT
B31: AAAUCUG (DNA:RNA)
RNA: B3 RNA with U25A, C27A, U29C, U31G
DNA 1: CAATCTGAATTCCGGTCTCCC
DNA 2: TGGTGGCTACGACGGGATT
B32: UCACACA (DNA:RNA)
RNA: B1 RNA with A25U, U26C, U27A, G30C
DNA 1: CAATCTGAATTCCGGTCTCCC
DNA 2: TGGTGGCTACGACGGGATT

For the assay, the target named is T1, RBFOX1 RRM RbFoxmut (Fox-RRM*) (Homo sapiens, UniProt Q9NWB1 109-208, R118D;E147R;N151S;E152T).
T1 sequence: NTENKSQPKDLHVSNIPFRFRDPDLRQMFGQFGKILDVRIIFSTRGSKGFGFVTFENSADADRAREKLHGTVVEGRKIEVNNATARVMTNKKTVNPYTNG
The assay can be described thus: EMSA; HiTS-Eq, 1 nM pool, 10 min; buffer printed only for the single-RNA assays: 10 mM Tris pH 7.5, 150 mM NaCl, 3.4 mM EDTA, 0.001% NP-40, 30 C. The settings on record: tags: His6 N-terminal (pET28a); label: 5' 32P. The method, boiled down:
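Purified wild-type or mutant RbFox RRM at increasing concentrations was equilibrated with 1 nM of 5′-radiolabelled RNA carrying 7 randomized nucleotides for 10 min in 50 µL. Unbound RNA was separated by 8% native PAGE and sequenced. Relative association constants came from read-count changes of each RNA species compared with the control reaction, normalised to the cognate motif.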
In the case of B1, the binding signal is 0.0812 KA relative to UGCAUGU.
As for B2, the figure is 0.0668 KA relative to UGCAUGU; as for B3, 0.097 KA relative to UGCAUGU.
On to B4, for which the binding signal is 0.0641 KA relative to UGCAUGU.
As for B5, the figure is 0.161 KA relative to UGCAUGU.
For B6 the value was 0.458 KA relative to UGCAUGU; for B7, 1.66 KA relative to UGCAUGU; for B8, 0.357 KA relative to UGCAUGU.
For B9, the binding signal was 0.139 KA relative to UGCAUGU.
As for B10, the figure is 0.0856 KA relative to UGCAUGU.
As for B11, the figure is 0.094 KA relative to UGCAUGU; as for B12, 0.0709 KA relative to UGCAUGU; as for B13, 0.274 KA relative to UGCAUGU.
For B14 the value was 0.259 KA relative to UGCAUGU; for B15, 0.526 KA relative to UGCAUGU; for B16, 0.18 KA relative to UGCAUGU.
In the case of B17, the binding signal is 0.0999 KA relative to UGCAUGU.
For the molecule B18, the binding signal was 0.073 KA relative to UGCAUGU.
As for B19, the binding signal is 0.0974 KA relative to UGCAUGU.
As for B20, the figure is 0.0493 KA relative to UGCAUGU.
For B21 the value was 0.0858 KA relative to UGCAUGU; for B22, 0.137 KA relative to UGCAUGU; for B23, 0.133 KA relative to UGCAUGU.
As for B24, the figure is 0.149 KA relative to UGCAUGU.
B25: the binding signal is 0.0743 KA relative to UGCAUGU.
For the molecule B26, the binding signal is 0.103 KA relative to UGCAUGU.
With B27, the binding signal was 0.0611 KA relative to UGCAUGU.
As for B28, the figure is 0.401 KA relative to UGCAUGU; as for B29, 0.235 KA relative to UGCAUGU.
As for B30, the figure is 0.0811 KA relative to UGCAUGU; as for B31, 0.0533 KA relative to UGCAUGU; as for B32, 0.0876 KA relative to UGCAUGU.
